Experimental data: PubChem BioAssay (Tox21)
Values joined by “and” are separate entries in the source; they are usually repeats but may differ in a detail not shown here. Equal entries are not always repeated. Inconclusive results are not listed. The source holds several records for some structures; these can differ, active in one and inactive in another. Active and inactive are the calls of the source. Unless noted, calls come from the whole dose curve; as a rule, active = well fitted curve in the direction sought with a large enough effect in the repeat runs; inconclusive = weak or mixed curves; inactive = no such curve, though single readings can be large; an effect the other way counts as inactive or inconclusive.

Columns and labels:
[1] = qHTS assay to identify small molecule antagonists of the peroxisome proliferator-activated receptor delta (PPARd) signaling pathway - cell viability counter screen (AID 743213); note: nearly all actives have a fitted effect of over 50% in size; note: potency is the fitted concentration of half-maximal effect
In short: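 Agonist-stimulated (L165041, 300 nM final) HEK293H PPARd UAS-bla cells are exposed to compounds for 17 h at 37 C, and ATP-based luminescence (CellTiter-Glo) from the same wells reports cytotoxicity.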

[2] = qHTS assay to identify small molecule agonists of the farnesoid-X-receptor (FXR) signaling pathway - cell viability counter screen (AID 743218); note: nearly all actives have a fitted effect of over 45% in size
In short: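 Readout: CellTiter-Glo luminescence, 30 min RT, multiplexed after the FXR-bla FRET reading. HEK 293T FXR-UAS-bla cells received compound 5 h post-plating and were incubated 16 h at 37 C.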

[3] = qHTS assay to identify small molecule antagonists of the farnesoid-X-receptor (FXR) signaling pathway - cell viability counter screen (AID 743221; active = well fitted cell-killing curve with a large enough effect in the repeat runs, not every such curve was filed as active; note: nearly all actives have a fitted effect of over 50% in size)
In short: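 Luminescence from CellTiter-Glo measures cytotoxicity in GeneBLAzer FXR-UAS-bla HEK 293T cells. Cells were exposed to compounds with 50 uM chenodeoxycholic acid (final) for 16 h at 37 C, in wells also used for the reporter readout.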

[4] = qHTS assay to identify small molecule agonists of the vitamin D receptor (VDR) signaling pathway - cell viability counter screen (AID 743224); note: series mostly up to about 63 µM; nearly all actives have a fitted effect of over 50% in size
In short: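 In parallel with the bla FRET readout, cytotoxicity toward VDR-bla cells after 16 h compound exposure was assessed by CellTiter-Glo, with luminescence recorded after a 30 min room-temperature incubation.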

[5] = qHTS assay to identify small molecule antagonists of the vitamin D receptor (VDR) signaling pathway - cell viability counter screen (AID 743225); note: nearly all actives have a fitted effect of over 50% in size
In short: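 Read-out: CellTiter-Glo luminescence measured 30 min after reagent addition at room temperature. Cells were VDR-bla HEK 293T exposed 16 h at 37C, 5% CO2, to compound with 3 nM final calcitriol agonist.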

[6] = qHTS assay to identify small molecule agonists of the NFkB signaling pathway - cell viability counter screen (AID 1159515; calls by dose curve; note: nearly all actives have a fitted effect of over 55% in size; note: potency is the fitted concentration of half-maximal effect)
In short: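 Plate 2,000 NFkB-bla ME-180 cells/well; incubate overnight. Add compounds, 5 hr at 37 C. Add FRET substrate, 1.5 hr RT. Add CellTiter-Glo, 30 min RT; read luminescence.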

[7] = qHTS assay to identify small molecule agonists of the endoplasmic reticulum stress response signaling pathway (AID 1159516; active = well fitted activation curve with a large enough effect in the signal ratio in the repeat runs, not every such curve was filed as active; the % refers to the signal ratio)
In short: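 Beta-lactamase expression from the ER stress response element in HeLa reporter cells is quantified with the LiveBLAzer B/G FRET substrate, read at 405 nm excitation after 2 hr at room temperature, following 5 hr compound treatment at 37 C.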

[8] = qHTS assay to identify small molecule agonists of the endoplasmic reticulum stress response signaling pathway - cell viability counter screen (AID 1159517; calls by dose curve)
In short: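 Steps: seed 1,500 ESRE-bla HeLa cells per well; incubate overnight at 37 C, 5% CO2; add compounds in DMSO for 5 hr; run FRET substrate 2 hr RT; add CellTiter-Glo, wait 30 min, read luminescence.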

[9] = qHTS assay to identify small molecule antagonists of the retinoid-related orphan receptor gamma (ROR-gamma) signaling pathway - cell viability counter screen (AID 1159520); note: nearly all actives have a fitted effect of over 50% in size; note: potency is the fitted concentration of half-maximal effect
In short: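 Tet-on ROR gamma CHO cells were given compounds for 2 hr, then doxycycline hyclate at 1 uM final, and incubated 16 hr at 37 C. Viability was measured as ATP content by CellTiter-Glo luminescence.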

[10] = biological target: Nuclear receptor ROR-gamma (Homo sapiens) (UniProt P51449); experiment: qHTS assay to identify small molecule antagonists of the retinoid-related orphan receptor gamma (ROR-gamma) signaling pathway (AID 1159521; note: nearly all actives have a fitted effect of over 50% in size; note: potency is the fitted concentration of half-maximal effect)
In short: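 CHO Tet-on RORγ, RORE-luc reporter. Cpd 2 h pre-incubation, then dox hyclate 1 uM final, 16 h, 37 C/5% CO2. ONE-Glo luminescence; decrease = antagonist.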

[11] = qHTS assay to identify small molecule agonists of the AP-1 signaling pathway - cell viability counter screen (AID 1159525; calls by dose curve; note: nearly all actives have a fitted effect of over 55% in size; note: potency is the fitted concentration of half-maximal effect)
In short: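 Same-well cytotoxicity counter screen of the Tox21 10K library in ME-180 cells. The readout is ATP-dependent luminescence after 5 h compound treatment. Data are normalised to DMSO and tetra n-octyl ammonium bromide controls.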

[12] = qHTS assay to identify small molecule agonists of the AP-1 signaling pathway (AID 1159526; calls by dose curve; note: potency is the fitted concentration of half-maximal effect)
[13] = biological target: Retinoic acid receptor RXR-alpha (Homo sapiens) (UniProt P19793); experiment: qHTS assay to identify small molecule agonists of the RXR signaling pathway (AID 1159527; calls by dose curve; note: nearly all actives have a fitted effect of over 35% in size; note: potency is the fitted concentration of half-maximal effect)
In short: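 Read-out: beta-lactamase FRET ratio (405 nm excitation, 460 and 530 nm emission) after 2 hr substrate loading at room temperature. Cells were RXR-alpha-UAS-bla HEK 293T treated with compounds for 16 hr in 2% charcoal-stripped FBS medium.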

[14] = qHTS assay to identify small molecule agonists of the RXR signaling pathway - cell viability counter screen (AID 1159529); note: nearly all actives have a fitted effect of over 50% in size; note: potency is the fitted concentration of half-maximal effect
In short: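 HEK 293T RXRa-bla cells, 2% CS-FBS; 5 h settle; cpd 16 h 37 C, 5% CO2; CellTiter-Glo 30 min RT, luminescence. Tetraoctyl ammonium bromide as positive control.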

[15] = qHTS assay to identify small molecule antagonists of the retinoid acid receptor (RAR) signaling pathway - cell viability counter screen (AID 1159551); note: nearly all actives have a fitted effect of over 35% in size; note: potency is the fitted concentration of half-maximal effect
In short: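 Viability of C3RL4 cells is quantified from ATP by luminescence after 6 h treatment at 37 C with compounds and 1 uM retinol.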

[16] = qHTS assay to identify small molecule antagonists of the retinoic acid receptor (RAR) signaling pathway (AID 1159552; note: nearly all actives have a fitted effect of over 50% in size)
In short: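 Cells of the C3RL4 line were seeded, incubated overnight, then dosed with compounds in DMSO followed immediately by retinol (1 uM final). Six hours later luciferase detection reagent went in; signal was measured after 30 min at RT.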

[17] = biological target: Bile acid receptor (Homo sapiens) (UniProt Q96RI1); experiment: qHTS assay to identify small molecule antagonists of the farnesoid-X-receptor (FXR) signaling pathway (AID 743217; active = well fitted inhibition curve with a large enough effect in the signal ratio in the repeat runs, not every such curve was filed as active; the % refers to the signal ratio)
In short: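 FRET fluorescence after 2 h room-temperature LiveBLAzer loading gives the readout. Prior step: FXR-bla HEK 293T cells, seeded and incubated 5 h, received test compounds plus 50 uM final CDCA for 16 h at 37 °C.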

[18] = biological target: Bile acid receptor (Homo sapiens) (UniProt Q96RI1); experiment: qHTS assay to identify small molecule agonists of the farnesoid-X-receptor (FXR) signaling pathway (AID 743220; active = well fitted activation curve with a large enough effect in the signal ratio in the repeat runs, not every such curve was filed as active; the % refers to the signal ratio)
In short: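 FXR-UAS-bla HEK 293T cells carrying a UAS-driven beta-lactamase reporter were plated for 5 h at 37C/5% CO2, then exposed to DMSO-dissolved Tox21 10K compounds for 16 h at 37C. A LiveBLAzer B/G FRET substrate was loaded for 2 h at room temperature before fluorescence reading.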

[19] = biological target: Vitamin D3 receptor (Homo sapiens) (UniProt P11473); experiment: qHTS assay to identify small molecule agonists of the vitamin D receptor (VDR) signaling pathway (AID 743222; calls by dose curve)
In short: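 Following 4 h attachment at 37C, VDR-bla cells (2,000 per well) received DMSO-dissolved compounds or controls. After 16 h incubation, LiveBLAzer B/G FRET substrate was added and fluorescence read 2 h later at room temperature.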

[20] = biological target: Vitamin D3 receptor (Homo sapiens) (UniProt P11473); experiment: qHTS assay to identify small molecule antagonists of the vitamin D receptor (VDR) signaling pathway (AID 743223; active = well fitted inhibition curve with a large enough effect in the signal ratio in the repeat runs, not every such curve was filed as active; the % refers to the signal ratio; note: potency is the fitted concentration of half-maximal effect)
In short: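 Antagonist mode uses 1alpha,25-dihydroxyvitamin D3 at 3 nM final as stimulus. VDR-bla cells receive compounds in DMSO, incubate 16 h at 37C, then a beta-lactamase FRET substrate for 2 h at room temperature before fluorescence measurement.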

Measured: Potency

Sequence of Bile acid receptor (Homo sapiens) (Q96RI1 whole entry, looked up): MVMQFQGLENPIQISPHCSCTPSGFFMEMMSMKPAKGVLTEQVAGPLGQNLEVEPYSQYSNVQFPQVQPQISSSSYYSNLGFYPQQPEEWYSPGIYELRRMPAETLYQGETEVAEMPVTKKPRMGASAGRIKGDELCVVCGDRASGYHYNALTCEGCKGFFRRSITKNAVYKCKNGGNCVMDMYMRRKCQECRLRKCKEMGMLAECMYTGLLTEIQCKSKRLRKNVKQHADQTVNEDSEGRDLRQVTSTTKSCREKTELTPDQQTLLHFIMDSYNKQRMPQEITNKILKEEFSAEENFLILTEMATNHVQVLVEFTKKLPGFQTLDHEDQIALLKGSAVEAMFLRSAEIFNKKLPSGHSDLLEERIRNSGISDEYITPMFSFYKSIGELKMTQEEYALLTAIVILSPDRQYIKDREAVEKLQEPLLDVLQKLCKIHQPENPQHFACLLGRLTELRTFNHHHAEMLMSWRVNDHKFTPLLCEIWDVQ
Sequence of Retinoic acid receptor RXR-alpha (Homo sapiens) (P19793 whole entry, looked up): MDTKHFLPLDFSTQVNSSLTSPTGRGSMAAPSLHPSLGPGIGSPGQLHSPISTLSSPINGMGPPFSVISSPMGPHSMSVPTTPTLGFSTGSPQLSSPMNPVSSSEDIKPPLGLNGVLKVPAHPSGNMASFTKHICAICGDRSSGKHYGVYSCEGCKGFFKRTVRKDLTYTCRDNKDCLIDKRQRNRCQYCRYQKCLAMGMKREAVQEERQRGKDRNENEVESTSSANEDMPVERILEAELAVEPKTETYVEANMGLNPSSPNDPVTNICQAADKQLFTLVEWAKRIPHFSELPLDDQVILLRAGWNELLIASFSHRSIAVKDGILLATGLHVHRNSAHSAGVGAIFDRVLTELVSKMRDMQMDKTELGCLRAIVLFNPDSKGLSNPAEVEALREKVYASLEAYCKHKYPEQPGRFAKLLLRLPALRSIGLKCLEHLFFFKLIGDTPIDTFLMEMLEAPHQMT
Sequence of Vitamin D3 receptor (Homo sapiens) (P11473 whole entry, looked up): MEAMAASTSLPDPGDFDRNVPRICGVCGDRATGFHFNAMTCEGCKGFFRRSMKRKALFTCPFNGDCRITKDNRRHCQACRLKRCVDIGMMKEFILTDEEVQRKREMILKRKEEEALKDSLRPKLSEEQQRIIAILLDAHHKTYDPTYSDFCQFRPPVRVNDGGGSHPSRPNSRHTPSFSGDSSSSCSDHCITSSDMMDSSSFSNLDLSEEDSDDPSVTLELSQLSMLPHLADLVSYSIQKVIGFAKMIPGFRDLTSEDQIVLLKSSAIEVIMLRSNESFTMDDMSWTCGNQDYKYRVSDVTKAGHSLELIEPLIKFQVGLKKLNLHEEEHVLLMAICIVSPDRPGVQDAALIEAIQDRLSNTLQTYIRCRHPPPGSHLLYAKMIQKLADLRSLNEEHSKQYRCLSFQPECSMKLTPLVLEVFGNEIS

CCCn1cc[n+](C)c1
not listed: [16] | [17] | [18] | [19] | [20]
inactive: all other assays above

CCCC[n+]1ccccc1
not listed: [16] | [17] | [18] | [19] | [20]
inactive: all other assays above

CCCCn1cc[n+](C)c1C
not listed: [10] | [16] | [17] | [18] | [19] | [20]
inactive: all other assays above

CCCCCCCCCCCC(=O)O
active: [13] 55.1 µM and 63 µM
not listed: [10] | [17] | [18] | [19] | [20]
inactive: all other assays above

CCC(=O)C(CC(C)N(C)C)(c1ccccc1)c1ccccc1 (configuration not stated)
active: [10] 48.8 µM | [14] 43.8 µM
43.8 µM (active) and inactive: [6]
inactive and 37.4 µM (active): [1]
not listed: [4] | [5] | [13] | [19] | [20]
inactive: all other assays above

O=C(O)C(Cl)Cl
inactive and 3.09 µM (active): [13]
not listed: [16] | [17] | [18] | [19] | [20]
inactive: all other assays above

Nc1ccc(-c2ccc(N)c(Cl)c2)cc1Cl
inactive and 48.6 µM (active): [9]
active: [10] 68.6 µM
not listed: [7] | [16] | [17] | [18]
inactive: all other assays above

CCCCCCCCCCCCn1cc[n+](C)c1
inactive and 43.4 µM (active): [12]
49 µM (active) and inactive: [15]
inactive: [7] | [13]
active: [20] 55 µM
34.8 µM (active) and inactive: [6]
49.4 µM (active) and inactive: [11]
